From PubChem BioAssay (NCI) come the findings set out here.

Among the test systems are T-47D breast; BT-549 breast; MDA-MB-435 melanoma; MCF7 breast; HCT-116 colon; HCC-2998 colon; KM12 colon; SW-620 colon.
Assay in all cases: NCI-60 one-dose screen, 48 h (100 = growth as untreated, 0 = no growth, -100 = all killed)
Common to all, as to conditions: 10 µM unless noted

Several values for one entry are separate records, joined by “and”; a condition that tells them apart may be missing. Equal values may be shown once. About 83,000 compounds went through this panel and 20% of them were active in at least one assay; those are over-represented in the sample as a whole.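 48-hour exposure, single concentration, 96-well plates; percent growth endpoint where 0 means no net growth. Active: below 10.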 Values without a mark were called inactive. Activity calls are given as the source filed them.

Take `O=C(Cc1ccccc1)c1ccc(O)c(Cl)c1`: the growth with T-47D breast is 43.9%; in the assay with BT-549 breast it was 45.3%; in the assay with MDA-MB-435 melanoma, 41.3%; in the assay with MCF7 breast it was 20.4%; with HCT-116 colon it was 27%; in the assay on HCC-2998 colon, 43.4%. Also, the growth in the assay with KM12 colon was 51.4%.

Regarding `CCOC(=O)c1c(C)cc(=O)oc1C`, the growth was 102% in the assay with T-47D breast; 97.3% with BT-549 breast; 97.1% with MCF7 breast; 95.4% with HCT-116 colon; 110% with KM12 colon.

For the compound `CC(=O)NCC(=O)c1ccc([N+](=O)[O-])cc1`, the growth was 86.3% in the assay on T-47D breast; 107% in the assay on BT-549 breast; 104% in the assay with MDA-MB-435 melanoma; 96.5% with MCF7 breast; 106% in the assay on HCT-116 colon; 109% with HCC-2998 colon. The growth in the assay with KM12 colon is 103%.

As to `NN1CCOC(c2ccccc2)C1` (stereo not given), the growth in the assay with T-47D breast was 109%; in the assay with BT-549 breast, 102%; with MDA-MB-435 melanoma, 106%; with MCF7 breast, 91.8%; in the assay on HCT-116 colon, 91.2%; in the assay on HCC-2998 colon, 107%. In the assay with KM12 colon, the growth was 101%.

For `ClCCOCCOc1ccc(C2CCCCC2)cc1`, the growth was 96.7% in the assay on T-47D breast; 95% in the assay with BT-549 breast; 99.5% in the assay with MDA-MB-435 melanoma; 102% in the assay on MCF7 breast; 99.5% in the assay with HCT-116 colon; 110% in the assay on KM12 colon.

Regarding `NC(Cc1c[nH]c2ccccc12)C(=O)O` (stereo not given), the growth with T-47D breast is 110%; with BT-549 breast, 113% and 102%; in the assay with MDA-MB-435 melanoma, 98.9% and 105%; in the assay with MCF7 breast it was 105% and 98.5%; in the assay on HCT-116 colon it was 91.4% and 86.7%; in the assay with KM12 colon, 108% and 109%.

As for `Nc1ncnc2c1ncn2C1OC(COP(=O)(O)O)C(O)C1O` (stereo not given), the growth was 123% with T-47D breast; 113% in the assay with BT-549 breast; 101% in the assay on MCF7 breast; 108% with HCT-116 colon; 111% in the assay with KM12 colon.

Turning to `Brc1ccc(SSc2ccc(Br)cc2)cc1`, the growth in the assay with BT-549 breast was 29.4%; in the assay on MDA-MB-435 melanoma, 82.6%; with SW-620 colon, 84.2%; in the assay on MCF7 breast it was 59.7%; with HCT-116 colon, 56.6%; in the assay on HCC-2998 colon it was 93.5%. In addition, the growth in the assay with KM12 colon was 57.4%.

On to `Fc1ccc([I+]c2ccc(F)cc2)cc1`, for which the growth with BT-549 breast is 67%; in the assay with MDA-MB-435 melanoma it was 75%; in the assay on SW-620 colon, 55.9%; in the assay on MCF7 breast, 48.2%; in the assay on HCT-116 colon it was 32.9%; in the assay with HCC-2998 colon, 71.7%. Further, the growth with KM12 colon is 54.5%.

Turning to `CC(=O)OCC1OC(OC(C)=O)C(OC(C)=O)C(OC(C)=O)C1OC(C)=O` (stereo not given), the growth was 97.7% and 101% with T-47D breast; 96.3% and 103% in the assay with BT-549 breast; 105% and 107% in the assay on MDA-MB-435 melanoma; 99.8% and 91.9% in the assay on MCF7 breast; 103% in the assay on HCT-116 colon; 109% and 100% in the assay on KM12 colon.

`O=C(/C=C/c1ccccc1)c1ccccc1`: the growth is 64.6% in the assay with T-47D breast; 126% with BT-549 breast; 76.6% in the assay with MDA-MB-435 melanoma; -2.52% (active) in the assay with MCF7 breast; 6.71% (active) in the assay on HCT-116 colon; 120% with HCC-2998 colon. Also, the growth with KM12 colon is 33.3%.

Turning to `CC1=C/C(O)CC(=O)Cc2nc(co2)C(=O)N2CCC=C2C(=O)OC(C(C)C)C(C)/C=C\C(=O)NC/C=C\1` (stereo not given), the growth in the assay on T-47D breast was 89.4%; with MDA-MB-435 melanoma it was 81.2%; in the assay on SW-620 colon, 59.9%; with MCF7 breast, 71.8%; in the assay with HCT-116 colon it was 34.3%; in the assay on HCC-2998 colon it was 118%. In the assay on KM12 colon, the growth is 95.1%.

In the case of `Nc1nc(N)c2[nH]cnc2n1`, the growth in the assay on T-47D breast was 59.1%; in the assay on BT-549 breast it was 96.8%; in the assay with MDA-MB-435 melanoma, 84.5%; with MCF7 breast it was 54.2%; with HCT-116 colon, 90.5%; with KM12 colon, 107%.

For `Nc1ccc2c(O)cc(S(=O)(=O)O)cc2c1`, the growth is 85.5% and 101% in the assay with T-47D breast; 94.9% and 119% with BT-549 breast; 104% and 113% in the assay with MDA-MB-435 melanoma; 95% and 96.6% in the assay on MCF7 breast; 93.8% and 94% with HCT-116 colon; 120% and 103% in the assay on KM12 colon.

On to `CN(C)CC1CCCCCC(CN(C)C)C1=O` (stereo not given), for which the growth with T-47D breast was 22.2%; with BT-549 breast it was 95%; with MDA-MB-435 melanoma, 81.2%; in the assay with MCF7 breast, 24.7%; in the assay on HCT-116 colon, -35.5% (active); in the assay on HCC-2998 colon, 117%. Also, the growth with KM12 colon is 102%.

With `CC1CCC(C(C)C)C(NNC(N)=O)C1` (stereo not given), the growth in the assay on MDA-MB-435 melanoma was 101%; in the assay with MCF7 breast it was 100%; in the assay on HCT-116 colon, 99.5%; with KM12 colon, 94%.
